From ChEMBL document CHEMBL1961873, “Compounds: GSK PKIS; Assays: Nanosyn kinase panel” (2012) come the findings set out here.

Test [1] addresses Mitogen-activated protein kinase kinase kinase kinase 4 (Homo sapiens) (UniProt O95819). The note with it: at 1 µM.
Test [2] deals with Dual specificity mitogen-activated protein kinase kinase 1 (Homo sapiens) (UniProt Q02750). The note with it: at 0.1 µM.
Test [3] has the same target. The note with it: at 1 µM.
Test [4] concerns the target Misshapen-like kinase 1 (Homo sapiens) (UniProt Q8N4C8). The following applies: at 0.1 µM.
The target is the same in test [5]. The note with it: at 1 µM.
Test [6] addresses T1, Serine/threonine-protein kinase 4 (Homo sapiens) (UniProt Q13043).
T1 sequence (whole entry): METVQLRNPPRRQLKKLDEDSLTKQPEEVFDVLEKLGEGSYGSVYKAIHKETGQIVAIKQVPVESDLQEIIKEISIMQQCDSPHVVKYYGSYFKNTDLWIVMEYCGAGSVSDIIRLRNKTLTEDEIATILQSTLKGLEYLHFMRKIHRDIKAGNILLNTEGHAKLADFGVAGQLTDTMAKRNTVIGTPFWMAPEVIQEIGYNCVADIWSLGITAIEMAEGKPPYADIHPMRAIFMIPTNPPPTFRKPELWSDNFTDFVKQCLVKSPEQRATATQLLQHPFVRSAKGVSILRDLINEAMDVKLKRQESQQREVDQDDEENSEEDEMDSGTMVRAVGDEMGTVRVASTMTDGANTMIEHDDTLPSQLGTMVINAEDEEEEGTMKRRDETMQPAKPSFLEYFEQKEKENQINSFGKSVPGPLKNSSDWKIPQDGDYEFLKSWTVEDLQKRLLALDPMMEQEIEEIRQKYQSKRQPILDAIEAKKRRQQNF
The following applies: at 0.1 µM.

For test [7], the target named is T1, Serine/threonine-protein kinase 4 (Homo sapiens). The following applies: at 1 µM.
Test [8] has as its target T2, Serine/threonine-protein kinase 3 (Homo sapiens) (UniProt Q13188).
T2 sequence (whole entry): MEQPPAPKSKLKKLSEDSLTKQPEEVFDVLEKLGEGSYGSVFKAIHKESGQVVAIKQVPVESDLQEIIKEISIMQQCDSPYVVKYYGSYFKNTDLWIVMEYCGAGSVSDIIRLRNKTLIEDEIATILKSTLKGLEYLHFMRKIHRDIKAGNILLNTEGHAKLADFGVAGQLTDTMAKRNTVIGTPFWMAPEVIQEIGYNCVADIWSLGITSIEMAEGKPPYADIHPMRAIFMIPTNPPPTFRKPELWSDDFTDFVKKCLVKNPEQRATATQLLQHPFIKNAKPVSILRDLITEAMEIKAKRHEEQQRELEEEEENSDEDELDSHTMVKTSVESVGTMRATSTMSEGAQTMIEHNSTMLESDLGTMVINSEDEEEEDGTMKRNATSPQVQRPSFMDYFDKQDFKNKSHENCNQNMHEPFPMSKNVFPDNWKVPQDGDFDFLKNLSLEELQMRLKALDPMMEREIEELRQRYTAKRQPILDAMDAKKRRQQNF
The following applies: at 0.1 µM.

In test [9] the target is T2, Serine/threonine-protein kinase 3 (Homo sapiens). The note with it: at 1 µM.
For test [10], the target named is Serine/threonine-protein kinase 26 (Homo sapiens) (UniProt Q9P289). The note with it: at 0.1 µM.
Chain of Serine/threonine-protein kinase 26 (Homo sapiens) (Q9P289 2-416 limits assumed): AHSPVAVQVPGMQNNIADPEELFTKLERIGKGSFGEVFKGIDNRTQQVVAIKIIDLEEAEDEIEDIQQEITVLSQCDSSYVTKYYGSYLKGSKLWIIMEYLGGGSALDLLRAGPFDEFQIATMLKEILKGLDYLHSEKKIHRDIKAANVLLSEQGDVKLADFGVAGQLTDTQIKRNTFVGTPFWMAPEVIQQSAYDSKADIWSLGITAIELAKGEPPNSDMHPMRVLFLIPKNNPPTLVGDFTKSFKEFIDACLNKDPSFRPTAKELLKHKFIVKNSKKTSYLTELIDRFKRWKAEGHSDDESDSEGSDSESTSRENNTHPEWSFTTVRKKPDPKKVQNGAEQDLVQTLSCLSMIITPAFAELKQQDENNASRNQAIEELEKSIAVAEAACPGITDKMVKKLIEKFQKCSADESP

Chain of Dual specificity mitogen-activated protein kinase kinase 1 (Homo sapiens) (Q02750 whole entry): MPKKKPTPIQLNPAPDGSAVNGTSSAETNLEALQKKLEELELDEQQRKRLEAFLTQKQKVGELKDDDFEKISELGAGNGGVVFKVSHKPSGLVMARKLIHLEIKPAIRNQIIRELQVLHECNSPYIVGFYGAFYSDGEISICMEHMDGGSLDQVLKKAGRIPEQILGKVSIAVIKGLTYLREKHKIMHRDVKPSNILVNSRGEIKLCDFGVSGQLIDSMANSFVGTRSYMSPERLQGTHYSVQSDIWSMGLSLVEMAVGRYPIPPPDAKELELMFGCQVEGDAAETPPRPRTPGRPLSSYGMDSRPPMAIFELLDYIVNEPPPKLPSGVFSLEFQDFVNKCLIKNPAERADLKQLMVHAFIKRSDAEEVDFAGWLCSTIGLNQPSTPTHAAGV
Chain of Mitogen-activated protein kinase kinase kinase kinase 4 (Homo sapiens) (O95819 2-1239 limits assumed): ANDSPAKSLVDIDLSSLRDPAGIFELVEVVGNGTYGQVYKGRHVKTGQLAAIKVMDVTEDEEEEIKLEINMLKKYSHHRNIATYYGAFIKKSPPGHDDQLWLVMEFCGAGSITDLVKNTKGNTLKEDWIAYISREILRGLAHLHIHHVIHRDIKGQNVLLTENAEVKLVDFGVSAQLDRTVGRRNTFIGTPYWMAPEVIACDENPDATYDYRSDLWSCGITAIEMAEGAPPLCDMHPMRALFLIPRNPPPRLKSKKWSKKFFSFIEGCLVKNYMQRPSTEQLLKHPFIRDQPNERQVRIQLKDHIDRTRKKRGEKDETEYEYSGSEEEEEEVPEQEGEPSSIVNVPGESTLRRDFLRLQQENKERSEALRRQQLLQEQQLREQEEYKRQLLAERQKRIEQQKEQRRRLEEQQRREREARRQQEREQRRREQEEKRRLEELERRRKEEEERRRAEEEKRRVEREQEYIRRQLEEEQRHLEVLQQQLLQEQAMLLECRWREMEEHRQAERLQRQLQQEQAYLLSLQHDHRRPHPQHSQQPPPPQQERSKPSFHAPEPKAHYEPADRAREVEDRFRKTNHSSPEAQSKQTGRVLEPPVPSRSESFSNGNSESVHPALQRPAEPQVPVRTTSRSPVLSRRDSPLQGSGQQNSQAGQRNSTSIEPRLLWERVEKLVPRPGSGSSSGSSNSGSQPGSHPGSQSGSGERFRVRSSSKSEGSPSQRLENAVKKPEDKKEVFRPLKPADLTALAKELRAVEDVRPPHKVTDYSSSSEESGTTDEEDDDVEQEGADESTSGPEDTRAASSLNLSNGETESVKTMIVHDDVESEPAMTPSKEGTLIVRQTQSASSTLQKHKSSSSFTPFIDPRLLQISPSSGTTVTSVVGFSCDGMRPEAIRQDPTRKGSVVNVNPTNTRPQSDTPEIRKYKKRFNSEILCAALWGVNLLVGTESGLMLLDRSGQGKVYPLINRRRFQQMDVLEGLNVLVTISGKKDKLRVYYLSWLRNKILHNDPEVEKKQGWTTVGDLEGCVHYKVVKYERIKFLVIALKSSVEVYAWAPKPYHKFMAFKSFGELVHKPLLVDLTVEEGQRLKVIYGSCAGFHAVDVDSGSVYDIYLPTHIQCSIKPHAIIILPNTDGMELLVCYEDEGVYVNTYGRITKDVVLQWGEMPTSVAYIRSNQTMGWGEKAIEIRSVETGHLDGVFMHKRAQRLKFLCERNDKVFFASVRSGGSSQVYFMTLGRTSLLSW
Chain of Misshapen-like kinase 1 (Homo sapiens) (Q8N4C8 whole entry, looked up): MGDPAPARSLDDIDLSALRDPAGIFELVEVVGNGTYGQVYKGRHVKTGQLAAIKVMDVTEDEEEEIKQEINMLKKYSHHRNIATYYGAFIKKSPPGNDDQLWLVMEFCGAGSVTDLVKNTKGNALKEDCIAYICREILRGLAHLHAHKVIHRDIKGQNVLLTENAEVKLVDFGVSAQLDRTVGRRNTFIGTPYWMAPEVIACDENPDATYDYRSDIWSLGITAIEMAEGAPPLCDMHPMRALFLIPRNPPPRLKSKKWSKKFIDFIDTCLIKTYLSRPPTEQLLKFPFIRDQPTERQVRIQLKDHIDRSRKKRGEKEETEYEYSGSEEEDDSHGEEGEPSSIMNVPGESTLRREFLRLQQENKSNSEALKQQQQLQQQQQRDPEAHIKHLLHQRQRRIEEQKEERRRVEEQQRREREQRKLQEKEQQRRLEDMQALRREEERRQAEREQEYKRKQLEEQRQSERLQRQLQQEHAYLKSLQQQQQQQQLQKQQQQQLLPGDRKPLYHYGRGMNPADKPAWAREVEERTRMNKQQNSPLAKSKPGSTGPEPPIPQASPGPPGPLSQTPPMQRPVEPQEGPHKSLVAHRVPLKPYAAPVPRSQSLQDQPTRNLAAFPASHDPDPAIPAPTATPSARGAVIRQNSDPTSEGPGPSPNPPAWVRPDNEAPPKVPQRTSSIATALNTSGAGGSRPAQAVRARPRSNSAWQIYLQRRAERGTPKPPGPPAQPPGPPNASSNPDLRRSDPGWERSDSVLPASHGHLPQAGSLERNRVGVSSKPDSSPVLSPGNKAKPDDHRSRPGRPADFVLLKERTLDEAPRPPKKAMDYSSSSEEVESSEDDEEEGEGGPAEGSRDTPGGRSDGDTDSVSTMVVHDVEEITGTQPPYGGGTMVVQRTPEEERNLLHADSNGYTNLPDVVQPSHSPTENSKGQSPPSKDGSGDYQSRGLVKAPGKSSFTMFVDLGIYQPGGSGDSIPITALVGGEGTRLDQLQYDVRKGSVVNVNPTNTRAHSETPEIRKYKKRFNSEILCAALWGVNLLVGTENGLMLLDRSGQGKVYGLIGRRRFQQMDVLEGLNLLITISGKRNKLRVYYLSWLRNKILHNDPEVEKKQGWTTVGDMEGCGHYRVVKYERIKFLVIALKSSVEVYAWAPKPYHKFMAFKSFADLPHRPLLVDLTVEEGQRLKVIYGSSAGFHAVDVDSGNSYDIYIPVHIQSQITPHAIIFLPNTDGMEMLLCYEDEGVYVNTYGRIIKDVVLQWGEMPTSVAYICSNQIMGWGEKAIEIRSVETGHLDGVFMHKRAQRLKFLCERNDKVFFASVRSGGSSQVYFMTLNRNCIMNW

As for `C/C(Nc1ccc(S(N)(=O)=O)cc1)=C1/C(=O)Nc2ccccc21`, the inhibition was 88.3% in test [1]; -1.13% in [2]; 0.96% in [3]; 34.1% in [4]; 85.3% in [5]; 10.2% in [6]. Moreover, the inhibition in test [7] was 55.3%; in test [8] it was 3.63%; in [9] it was 42.3%; in [10] it was -1.9%.
Consider `CN1CCN(CCCNc2nc3ccc(Oc4ccc(NC(=O)Nc5cc(C(F)(F)F)ccc5F)cc4)cc3[nH]2)CC1`, for which the inhibition amounted to 2.12% in test [1]; 2.3% in test [2]; 1.94% in test [3]; 1.67% in test [4]; 1.26% in test [5]; 3.59% in test [6]. Besides, the inhibition is 3.57% in test [7], 2.61% in [8], 3.55% in test [9] and 1.41% in test [10].
`CN(c1ccc(NC(=O)Nc2c(Cl)cccc2Cl)cc1)c1ccnc(Nc2cccc(CS(C)(=O)=O)c2)n1`: the inhibition in test [1] amounted to 73.4%; in [2] it was 5.73%; in [3], 5.34%; in test [4] it was 21.2%; in [5] it was 64.5%; in [6] it was 8.06%. In addition, the inhibition amounted to 17.4% in test [7], 8.37% in test [8], 11.5% in [9] and 0.39% in [10].
Consider `Cc1nnc(-c2ccc(C)c(-c3ccc(C(=O)NCc4ccc(Cl)cc4)cc3)c2)o1`, for which the inhibition in test [1] was 5.28%; in test [2], 6.35%; in [3], 4.13%; in test [4] it was 5.42%; in test [5], 5.04%; in test [6] it was 3.28%. Moreover, the inhibition is 4.86% in test [7], 4.12% in [8], 5.51% in [9] and -1.19% in test [10].
On to `Cc1ccc(C(=O)NC(C)C)cc1-c1ccc(C(=O)NCC2CC2)cc1`, for which the inhibition in test [1] is 1.81%; in [2] it was -2.99%; in test [3] it was -1.83%; in test [4] it was -3.61%; in test [5], -1.09%; in test [6], -3.24%. Besides, the inhibition in test [7] is -3.63%; in [8], -4.19%; in test [9], -4.98%; in test [10], 2.16%.
Consider `CN(C)CCCNc1nccc(-c2c(-c3ccc(F)cc3)nn3cc(C(F)(F)F)ccc23)n1`, for which the inhibition was 10.6% in test [1]; 1.86% in test [2]; 2.52% in [3]; 5.22% in test [4]; 7.76% in test [5]; 2.92% in [6]. Further, the inhibition is 4.75% in [7], 3.38% in test [8], 3.61% in [9] and -0.11% in test [10].
Take `NC(=O)c1cc(-c2ccc(F)cc2)cc(-c2ccncc2)c1N`: the inhibition in test [1] stood at 9.21%; in test [2], 5.61%; in [3], 3.83%; in test [4], 4.49%; in test [5], 10%; in [6], 3.76%. Also, the inhibition in [7] is 5.59%; in test [8], 4.31%; in test [9], 5.48%; in test [10] it was -2.72%.
With `COc1ccc(-c2ccc3c(NC(=O)C4CC4)n[nH]c3n2)cc1`, the inhibition in test [1] was found to be 33%; in test [2], 2.82%; in test [3] it was 2.1%; in test [4] it was 5.24%; in test [5] it was 21.8%; in test [6] it was 2.12%. In addition, the inhibition is 4.96% in [7], 2.09% in test [8], 5.21% in test [9] and -1.38% in test [10].
`Fc1ccc(-c2ncn(C3CCNCC3)c2-c2ccnc(Oc3ccc(Oc4ccccc4)cc3)n2)cc1`: the inhibition worked out at 7.43% in [1]; 4.35% in [2]; 7.53% in test [3]; 5.29% in [4]; 9.38% in test [5]; 2.43% in test [6]. The inhibition was 4.68% in test [7], 4.83% in test [8], 5.3% in [9] and -1.41% in test [10].
Take `Fc1ccc(-c2nc3n(c2-c2ccncc2)CCS3)cc1`: the inhibition in [1] turned out to be 18.3%; in [2], 5.23%; in [3], 5.11%; in test [4], 6.96%; in [5], 14%; in test [6] it was 3.57%. Besides, the inhibition in [7] was 4.41%; in test [8] it was 3.46%; in test [9], 3.73%; in test [10], -1.69%.
With `CS(=O)(=O)CCNCc1cc(-c2cc3c(Nc4ccc(OCc5cccc(F)c5)c(Cl)c4)ncnc3s2)cs1`, the inhibition in [1] was 10.3%; in [2], 4.54%; in [3], 5.74%; in test [4] it was 6.33%; in [5], 8.36%; in test [6], 4.99%. Besides, the inhibition in test [7] is 6.28%; in test [8], 6.59%; in [9], 6.16%; in [10] it was -2.65%.
For `COc1ccc2cc(-c3c(-c4ccncc4)nc(-c4ccc([S+](C)[O-])cc4C)n3C)ccc2c1` (stereo not given), the inhibition in test [1] was 17.7%; in [2], -0.9%; in [3] it was -1.09%; in [4], 0.1%; in test [5] it was 12.5%; in [6] it was -2.13%. Moreover, the inhibition in test [7] is 7.66%; in test [8], -0.9%; in test [9], 17.3%; in test [10], 0.68%.
For `O=C(Nc1n[nH]c2cc(-c3ccccc3)ccc12)C1CC1`, the inhibition in [1] is 74.2%; in test [2], 4.67%; in [3], 3.62%; in test [4] it was 21.4%; in [5] it was 64.5%; in test [6] it was 4.78%. Besides, the inhibition was 6.38% in [7], 5.18% in test [8], 6.35% in test [9] and -2.61% in test [10].
For `O=C(NCC1CC1)c1ccc(-c2cccc(C(=O)NC3CC3)c2)cc1`, the inhibition in test [1] was 2.03%; in test [2], 3.01%; in [3], 1.66%; in test [4] it was 2.89%; in [5], -1.8%; in test [6], 4.49%. In addition, the inhibition in test [7] is 5.3%; in test [8], 4.78%; in test [9] it was 3.31%; in [10], -2.14%.
As to `Fc1ccc(-c2c(-c3ccncc3)nc3n2CCS3)cc1`, the inhibition in test [1] was 10.8%; in [2] it was 3.75%; in test [3] it was 4.29%; in test [4], 4.97%; in test [5], 9.56%; in [6], 1.09%. For the same compound, the inhibition in [7] is 2.38%; in test [8], 1.69%; in test [9], 3.46%; in test [10] it was -0.47%.
Regarding `CN(C)CCOc1ccc(-c2cc(-c3ccc4c(c3)CCC4=NO)c(-c3ccncc3)o2)cc1`, the inhibition is 17.3% in [1]; 1.44% in [2]; 2.23% in test [3]; 0.59% in test [4]; 12.5% in test [5]; -0.36% in test [6]. Moreover, the inhibition is 0.8% in test [7], -1.52% in test [8], 1.19% in test [9] and 0.59% in [10].
In the case of `CN(C)c1ccc2c(c1)/C(=C/Nc1ccc(S(N)(=O)=O)cc1)C(=O)N2`, the inhibition came out at 70% in [1]; 2.52% in test [2]; 6.25% in [3]; 18.1% in test [4]; 63.6% in test [5]; 44.2% in [6]. For the same compound, the inhibition in test [7] worked out at 71.7%; in [8] it was 32.3%; in test [9], 68%; in test [10] it was 0.49%.

The term inhibition denotes the change of the read-out against control, counted positive when it falls.
